This note sets out measurements from the OligoGym collection.
Also: reference of the scale not given here.

The target in one test is ALDH1A3. The test can be described thus: pooled miR-30 sensor sort-seq; sequence = guide strand. Particulars: shRNA.
TTCTGTTTTGACATCGAAGGGG: the sensor-assay potency score (higher = more potent) came to 0.0292.

The sequence TTCGATACTTTTGAACTTCAGT gave a sensor-assay potency score (higher = more potent) of -0.228.

In the case of TAGCAGTTGATCCAGACCGTTC, the sensor-assay potency score (higher = more potent) was -1.2.

For the sequence TTTGTGAACACGGCTGCTGTGA, the sensor-assay potency score (higher = more potent) is -0.151.

For TTTTTGTGAACACGGCTGCTGT, the sensor-assay potency score (higher = more potent) was -0.433.

The sequence ATTGTTGATAAATATCTTGGTG displayed a sensor-assay potency score (higher = more potent) of -0.0591.

The sequence TTTTTTGTGAACACGGCTGCTG gave a sensor-assay potency score (higher = more potent) of 0.356.

The sequence TCTGTTTTGACATCGAAGGGGT yielded a sensor-assay potency score (higher = more potent) of 0.173.

As for TTTCTTGGCATACTCCACGCTC, the sensor-assay potency score (higher = more potent) is -0.65.

TTTATCACTTCTTCGATACTTT gave a sensor-assay potency score (higher = more potent) of -0.132.

On to TTGAAGGGTTACATGTAGCAAA, for which the sensor-assay potency score (higher = more potent) was -0.786.

ATAAATATCTTGGTGAACTTGA showed a sensor-assay potency score (higher = more potent) of -0.0326.

For the sequence TAGTCGGTGCTATTCGCTCTTT, the sensor-assay potency score (higher = more potent) was -0.888.

Sequence TTCCACTTCACATATTTGCTCC returned a sensor-assay potency score (higher = more potent) of -0.153.

TTTTGAACTTCAGTATTGGTTG displayed a sensor-assay potency score (higher = more potent) of -0.527.

For TTCTTCGATACTTTTGAACTTC, the sensor-assay potency score (higher = more potent) was determined as 0.188.

TAAGATTTTGTCGAACTGCTTT: the sensor-assay potency score (higher = more potent) was 0.131.

Consider TTGTTGATAAATATCTTGGTGA, for which the sensor-assay potency score (higher = more potent) is 0.169.

TTGGTTGAAGAACACTCCCTGA came in with a sensor-assay potency score (higher = more potent) of -0.48.

Regarding TTTCCTGACATTTTAAAGCCAC, the sensor-assay potency score (higher = more potent) was -0.397.

The next test deals with ALDH9A1. The description is as above. As to conditions: shRNA.
TTCACATCATTCCACAGCGTGG: the sensor-assay potency score (higher = more potent) is -1.5.

TTATCCTAGTCTCTTTTCCTGT registered a sensor-assay potency score (higher = more potent) of -0.816.

Sequence TTTGCCACTTTGACAAACCCAA yielded a sensor-assay potency score (higher = more potent) of -0.698.

For TAGATTTCCTCTATCGCAGTAG, the sensor-assay potency score (higher = more potent) was 0.289.

In the case of TTAATTTGGGATCTTCAGGTAC, the sensor-assay potency score (higher = more potent) is 0.221.

Sequence TTAAAGGGTAGCTCCACTGGTG came in with a sensor-assay potency score (higher = more potent) of -0.285.

TAATATTCGATTGTCACACGGC gave a sensor-assay potency score (higher = more potent) of 0.406.

With TTCTCTAGAAGTATGTTACTGG, the sensor-assay potency score (higher = more potent) is -0.159.

In turn, TTCTTGATTAGTATCTACAAGG returned a sensor-assay potency score (higher = more potent) of -0.856.

The sequence TAACATTCAGTTGTACTGCCTC returned a sensor-assay potency score (higher = more potent) of -0.0109.

On to TTGTTAATGAAGCACGTCCCAG, for which the sensor-assay potency score (higher = more potent) is -1.05.

For TATAACCAAACGATCCACCTGG, the sensor-assay potency score (higher = more potent) was determined as 0.155.

TTAGTTAATACACAAGGTCTCA registered a sensor-assay potency score (higher = more potent) of -0.528.

Take TTTCTTGATTAGTATCTACAAG: the sensor-assay potency score (higher = more potent) is -1.25.

Consider TTGATTAGTATCTACAAGGCAC, for which the sensor-assay potency score (higher = more potent) came out at 0.363.

As for TTGATGAGTGGACCCATCCTTG, the sensor-assay potency score (higher = more potent) was -0.479.

The sequence TCTTTCTGCACAAATACTCTTG displayed a sensor-assay potency score (higher = more potent) of -0.35.

As for TTCTCTTATACTGAACGCCAAA, the sensor-assay potency score (higher = more potent) is -1.4.

Sequence TAAAAAAATGTCAATGAGCTGA registered a sensor-assay potency score (higher = more potent) of -0.73.

Consider TCTCATGTAATATCCATCCTTT, for which the sensor-assay potency score (higher = more potent) was -0.314.
